Data published in PubChem BioAssay (NCATS).
Inconclusive results are not listed. Where a call stands in place of a potency, no number is given. Active and inactive are the calls of the source. Calls come from the whole dose curve; as a rule, active = well fitted curve in the direction sought with a large enough effect; inconclusive = small, poorly fitted or top-dose-only effect, or another doubt; inactive = no such curve, though single readings can be large; an effect the other way counts as inactive or inconclusive.

Legend:
[1] = qHTS of pediatric cancer cell lines to identify multiple opportunities for drug repurposing: Primary screen for LAN-5 cells (AID 1347100); details: LAN-5 neuroblastoma viability, CellTiter-Glo luminescence, 48 h; series mostly up to 46 µM; note: potency is the fitted concentration of half-maximal effect
How it was run: (§1)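 Cells (500-1,000/well) rested 5 h, then received compounds for 48 h; metabolically active cells were measured by CellTiter-Glo luminescence. Final concentrations spanned up to 46 µM (MIPE, 11-point) or 0.59 nM-46 µM (NPC, 8-point) in primary screens, 11-point in follow-ups.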

[2] = qHTS of pediatric cancer cell lines to identify multiple opportunities for drug repurposing: Primary screen for Rh18 cells (AID 1347102); details: Rh18 rhabdomyosarcoma viability, CellTiter-Glo luminescence, 48 h; series mostly up to 46 µM; note: nearly all actives have a fitted effect of over 65% in size
How it was run: as §1

[3] = qHTS of pediatric cancer cell lines to identify multiple opportunities for drug repurposing: Primary screen for RD cells (AID 1347104); details: RD rhabdomyosarcoma viability, CellTiter-Glo luminescence, 48 h; series mostly up to 46 µM; note: nearly all actives have a fitted effect of over 55% in size
How it was run: (§2)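 Plated cells (500-1,000 per well, growth media) were allowed to settle for 5 hours, treated with compound dilutions for 48 hours, then lysed with CellTiter-Glo for 15 min at room temperature before luminescence reading.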

[4] = qHTS of pediatric cancer cell lines to identify multiple opportunities for drug repurposing: Primary screen for MG 63 (6-TG R) cells (AID 1347105); details: MG 63 (6-TG R) viability, CellTiter-Glo, 48 h; series mostly up to 46 µM; note: nearly all actives have a fitted effect of over 50% in size; note: potency is the fitted concentration of half-maximal effect
How it was run: as §2

[5] = qHTS of pediatric cancer cell lines to identify multiple opportunities for drug repurposing: Primary screen for control Hh wild type fibroblast cells (AID 1347106); details: Hh wild-type fibroblast viability, CellTiter-Glo luminescence, 48 h; series mostly up to 46 µM;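 note: a drop in luminescence marks cytotoxicity and a rise apparent proliferation; nearly all actives have a fitted effect of over 55% in size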
How it was run: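 Cells (500-1,000/well) in growth media were settled 5 h at 37 degrees C, then given compounds for 48 h. Viability was read as CellTiter-Glo luminescence. Primary runs used MIPE at 11 points (0.78 nM-46 µM) and NPC at 8 points (0.59 nM-46 µM); follow-ups used 11 points.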

[6] = qHTS of pediatric cancer cell lines to identify multiple opportunities for drug repurposing: Primary screen for Rh30 cells (AID 1347107); details: Rh30 rhabdomyosarcoma viability, CellTiter-Glo luminescence, 48 h; series mostly up to 46 µM; note: nearly all actives have a fitted effect of over 75% in size
How it was run: as §1

[7] = qHTS of pediatric cancer cell lines to identify multiple opportunities for drug repurposing: Primary screen for OHS-50 cells (AID 1347103); details: OHS-50 osteosarcoma viability, CellTiter-Glo luminescence, 48 h; series mostly up to 57.3 µM; note: nearly all actives have a fitted effect of over 40% in size; note: potency is the fitted concentration of half-maximal effect
How it was run: as §1

[8] = qHTS of pediatric cancer cell lines to identify multiple opportunities for drug repurposing: Primary screen for NB1643 cells (AID 1347099); details: NB1643 neuroblastoma viability, CellTiter-Glo luminescence, 48 h; series mostly up to 46 µM; note: nearly all actives have a fitted effect of over 50% in size
How it was run: as §2

[9] = qHTS of pediatric cancer cell lines to identify multiple opportunities for drug repurposing: Primary screen for BT-12 cells (AID 1347101); details: BT-12 viability, CellTiter-Glo luminescence, 48 h; series mostly up to 57.3 µM; note: nearly all actives have a fitted effect of over 25% in size; note: potency is the fitted concentration of half-maximal effect
How it was run: as §1

[10] = qHTS of pediatric cancer cell lines to identify multiple opportunities for drug repurposing: Primary screen for SK-N-SH cells (AID 1347098); details: SK-N-SH viability, CellTiter-Glo luminescence, 48 h; series mostly up to 57 µM;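 note: DMSO served as neutral control and bortezomib at 2.3 µM as positive control; nearly all actives have a fitted effect of over 65% in size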
How it was run: as §1

Structure (SMILES)	Potency [1]	Potency [2]	Potency [3]	Potency [4]	Potency [5]	Potency [6]	Potency [7]	Potency [8]	Potency [9]	Potency [10]
CC1COC2(c3ccccc3Cl)c3cc(Cl)ccc3NC(=O)CN12 (stereo not drawn)	6.68 µM (active)	inactive	inactive	inactive	inactive	inactive	–	–	–	–
C[C@H](CN1CCOCC1)C(C(=O)N1CCCC1)(c1ccccc1)c1ccccc1	–	–	–	–	inactive	–	43.4 µM (active)	–	–	–
CCC(=O)C(CCN(C)C)(c1ccccc1)c1ccccc1	inactive	–	inactive	inactive	inactive	–	–	inactive	–	–
Cc1nnc2n1-c1sc(CCc3ccc(CC(C)C)cc3)cc1C(c1ccccc1Cl)=NC2C (stereo not drawn)	23.7 µM (active)	–	–	–	inactive	inactive	21.9 µM (active)	–	11 µM (active)	–
CN1CCc2cc(Cl)c(O)cc2[C@H]2c3ccccc3CC[C@@H]21	inactive	inactive	inactive	inactive	inactive	inactive	–	inactive	–	–
CN1C2CCC(C)(C)C1CC(OC(=O)C(O)(c1cccs1)c1cccs1)C2 (stereo not drawn)	inactive	inactive	inactive	inactive	inactive	–	–	–	–	–
CC[C@H](O)C(C[C@H](C)N(C)C)(c1ccccc1)c1ccccc1	inactive	inactive	–	–	inactive	–	inactive	inactive	inactive	–
CCC(=O)O[C@H]1CC[C@H]2[C@@H]3CCC4=CC(=O)CC[C@]4(C)[C@H]3CC[C@]12C	–	inactive	inactive	inactive	inactive	–	–	–	inactive	–
CCc1cc(OC)c(C[C@H](C)N)cc1OC	inactive	inactive	–	–	inactive	inactive	inactive	inactive	–	–
Oc1ccc2[nH]cc(CCCCN3CC=C(c4ccccc4)CC3)c2c1	11.9 µM (active)	–	–	inactive	inactive	inactive	27.6 µM (active)	inactive	15.5 µM (active)	–
Nc1ccc(Cl)cc1C(=O)c1ccccc1F	inactive	inactive	inactive	–	inactive	inactive	–	–	inactive	–
COc1cc(CC(C)N)c(OC)cc1Br (stereo not drawn)	–	inactive	–	17.9 µM (active)	–	inactive	–	–	–	–
O=C(CCl)c1ccc(Cl)cc1Cl	16.8 µM (active)	inactive	–	–	inactive	inactive	–	–	–	–
O=C(NC(=O)c1c(F)cccc1F)Nc1cc(Cl)c(OC(F)(F)C(F)C(F)(F)F)cc1Cl (stereo not drawn)	–	inactive	inactive	–	inactive	inactive	–	–	–	inactive
N#Cc1nn(-c2c(Cl)cc(C(F)(F)F)cc2Cl)c(N)c1S(=O)C(F)(F)F (stereo not drawn)	–	inactive	–	–	inactive	–	24.6 µM (active)	inactive	12.3 µM (active)	–
Cc1nc2ccccc2c(=O)n1-c1ccccc1Cl	inactive	inactive	inactive	–	inactive	inactive	–	inactive	–	–
